Most compounds without a hit are left out; they make up all but 8.7% or so of the library.
HP1b binding inh – HTS for Inhibitors of HP1-beta Chromodomain Interactions with Methylated Histone Tails; Chromobox protein homolog 1 (Homo sapiens), P83916; AlphaScreen HP1-beta / biotin-H3K9me3 peptide binding; Potency, µM (highest dose often 114 µM), inactives show at the top dose activity change, negative = inhibition, hits mostly inhibitors; 390,000 compounds, 0.56% hits; AID 540317, 2011; note: nearly all actives have a fitted effect of over 70% in size
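HP1-beta protein (50 nM final) preincubated 30 min at room temperature with biotinylated H3(1-18)K9me3 peptide (50 nM) in PBS pH 7.4, 0.01% Tween-20, then compound added for 30 min. AlphaScreen streptavidin donor/nickel chelate acceptor beads (10 ug/mL final), 30 min dark, luminescence read.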
G9a inh – qHTS Assay for Inhibitors of Histone Lysine Methyltransferase G9a. 350,000 compounds, 8.8% hits. Potency, µM (series often up to 102 µM), without a hit: top-dose activity, negative = inhibition, hits mostly inhibitors. AID 504332, 2011. G9a H3K9 monomethylation, AlphaScreen, 2 h; note: % is set by controls: 0 for no effect and ±100 for the full control effect; nearly all actives have a fitted effect of over 75% in size
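G9a (20 nM) preincubated 15 min RT with compounds, then 500 nM biotinylated H3K9 peptide and 20 uM SAM added; 2 h RT reaction. Monomethyl-H3K9 product detected by AlphaScreen with anti-H3K9me1 antibody, streptavidin donor and anti-rabbit IgG acceptor beads.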
JMJD2A Tudor – qHTS Assay for Inhibitors of JMJD2A-Tudor Domain. 390,000 compounds, 4.4% hits. AlphaScreen JMJD2A-Tudor / H3K4me3 peptide binding. Lysine-specific demethylase 4A (Homo sapiens), O75164. Potency, µM (doses to about 114 µM), inactives show top-dose activity change, negative = inhibition, usual class: inhibitors. AID 504339, 2011; note: % is set by controls: 0 for no effect and ±100 for the full control effect; nearly all actives have a fitted effect of over 50% in size
Target sequence (O75164 whole entry, looked up, the tested form may be a part): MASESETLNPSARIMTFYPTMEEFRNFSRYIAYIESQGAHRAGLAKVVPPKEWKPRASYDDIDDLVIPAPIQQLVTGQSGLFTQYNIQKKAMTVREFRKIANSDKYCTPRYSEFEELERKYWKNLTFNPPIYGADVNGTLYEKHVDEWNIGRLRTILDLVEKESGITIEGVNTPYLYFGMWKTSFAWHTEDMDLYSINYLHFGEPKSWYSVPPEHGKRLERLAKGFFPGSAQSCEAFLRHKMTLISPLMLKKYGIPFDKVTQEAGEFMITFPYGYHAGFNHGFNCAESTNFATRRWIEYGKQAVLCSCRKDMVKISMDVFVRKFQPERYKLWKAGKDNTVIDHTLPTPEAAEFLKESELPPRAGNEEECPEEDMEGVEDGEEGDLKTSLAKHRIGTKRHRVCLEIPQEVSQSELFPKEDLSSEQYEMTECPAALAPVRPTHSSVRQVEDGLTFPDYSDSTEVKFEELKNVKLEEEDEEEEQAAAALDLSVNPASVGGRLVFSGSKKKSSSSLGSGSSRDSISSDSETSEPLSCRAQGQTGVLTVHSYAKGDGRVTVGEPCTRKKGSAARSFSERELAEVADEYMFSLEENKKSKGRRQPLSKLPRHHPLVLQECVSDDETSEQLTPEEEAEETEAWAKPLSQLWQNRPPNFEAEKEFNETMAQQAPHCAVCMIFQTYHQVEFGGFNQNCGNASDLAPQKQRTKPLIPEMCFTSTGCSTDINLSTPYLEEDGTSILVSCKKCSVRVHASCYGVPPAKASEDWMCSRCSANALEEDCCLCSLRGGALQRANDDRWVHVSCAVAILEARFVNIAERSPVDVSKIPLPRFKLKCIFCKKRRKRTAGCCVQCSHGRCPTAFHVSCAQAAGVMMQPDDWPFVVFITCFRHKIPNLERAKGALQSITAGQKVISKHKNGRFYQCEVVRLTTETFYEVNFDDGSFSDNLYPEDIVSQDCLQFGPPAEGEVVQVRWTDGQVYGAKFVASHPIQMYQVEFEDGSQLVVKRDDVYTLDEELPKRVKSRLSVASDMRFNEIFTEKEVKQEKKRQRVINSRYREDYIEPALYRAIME
12-LOX inh – Primary qHTS assay for inhibitors of human arachidonate 12S-lipoxygenase (ALOX12): Round 2; purified 12hLO, xylenol orange hydroperoxide absorbance; Potency, µM (top dose mostly 108 µM), for inactives: top-dose activity change, negative = inhibition, actives largely listed as inhibitors; 580,000 compounds, 1.1% hits; AID 1671190, 2021; note: % is set by controls: 0 for no effect and ±100 for the full control effect
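Purified human 12hLO at 150 nM in 25 mM Hepes, 0.01% Triton X-100, pH 7.0, preincubated 15 min at room temperature with compound. Reaction started with 40 uM arachidonic acid, 30 min at room temperature. Hydroperoxide measured by Fe-xylenol orange, 573/405 nm absorbance ratio.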
BAZ2B inh – qHTS Assay for Inhibitors of BAZ2B. AlphaScreen BAZ2B-H3K14Ac peptide displacement. AID 504333, 2011. Potency, µM (doses to about 114 µM), inactives show at the top dose activity change, negative = inhibition, hits mostly inhibitors. Bromodomain adjacent to zinc finger domain protein 2B (Homo sapiens), Q9UIF8. 360,000 compounds, 4.4% hits; note: % is set by controls: 0 for no effect and ±100 for the full control effect; nearly all actives have a fitted effect of over 60% in size
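Compounds, titrated to a top concentration of 110 uM, were incubated 30 min at room temperature with preformed BAZ2B/acetyl-K14 H3 peptide complex (50 nM each). Proximity signal was measured by AlphaScreen after 20 min with beads.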
Sfp PPTase inh – qHTS Assay for Inhibitors of Bacillus subtilis Sfp phosphopantetheinyl transferase (PPTase). 4'-phosphopantetheinyl transferase ffp (Bacillus subtilis), Q9F4F7. Biochemical Sfp PPTase activity, qHTS. Potency, µM, inactives show largest response in the series, negative = inhibition, hits mostly inhibitors. 310,000 compounds, 3.5% hits. AID 1490, 2009;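 note: the enzyme is Sfp with the accession as filed and its product quenches rhodamine fluorescence; 0% = enzyme reaction without inhibitor and -100% = no enzyme wells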
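Sfp 15 nM + cpd, 15 min RT; start w/ rhodamine-CoA 5 uM, BHQ-2-YbbR 12.5 uM (final); 50 mM Hepes pH 7.6, 10 mM MgCl2, 0.01% NP-40, 0.01% BSA; read 525/598 nm at 0 and 30 min.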
Starred values were filed as active, the others as inactive; i = inactive; ? = inconclusive; · = no result shown; ! = repeats disagree; [ ] = dose if it differs, or a comment. Calls come from the whole dose curve; as a rule, active = well fitted curve in the direction sought with a large enough effect; inconclusive = small, poorly fitted or top-dose-only effect, or another doubt; inactive = no such curve, though single readings can be large; an effect the other way counts as inactive or inconclusive. Potency is the fitted concentration of half-maximal effect.

SMILES | HP1b binding inh | G9a inh | JMJD2A Tudor | 12-LOX inh | BAZ2B inh | Sfp PPTase inh
Cc1nn(Cc2ccccc2)c(C)c1NC(=O)CCCn1nc([N+](=O)[O-])c(Cl)c1C | 13% | 22% | 40µM* | -4% | 8% | 5%
O=C(c1ccccc1F)N1CCC2(CC1)Cc1ccccc1NC2=O | · | · | · | 73% | · | ·
COC(=O)[C@@H](C)NC(=O)[C@@H]1CN(C(=O)c2cccc(F)c2)CCN1C(=O)NC(C)C | · | · | · | 46%[176 µM] | · | ·
CCc1cc2c(nc1CC)CCN(CC/C(C)=N/OC[C@@H](C)[C@H](OCc1ccccc1)C(C)C)C2 | · | · | · | · | · | 21%
Cc1ccc(NC(=O)C2=CN3CCS(=O)(=O)N=C3C=C2)cc1 | 35% | · | -14% | 2% | · | ·
COc1ccc([C@H]2Cc3cc(O)cc(O)c3C(=O)O2)cc1O | 23% | · | -13% | 22µM* | · | ·
CCOc1ccc(-n2cc(-c3ccccc3)c3c(NCC4CCCO4)ncnc32)cc1 (centres undefined) | · | · | · | 10% | · | ·
NC(=S)Nc1ccccc1Br | 26% | · | -4% | ? | 6% | -16%
Cc1occc1C(=O)NNC(=S)Nc1cccc([N+](=O)[O-])c1 | 5% | 11µM* | -27% | 339% | -3% | 19%
CC(=O)NC1(C)CCN(Cc2cccc(Oc3ccccc3)c2)CC1 | · | · | · | 16µM* | · | ·
Cc1ccccc1COC1CN(C(=O)C2CC(=O)N(C(C)(C)C)C2)C1 (centres undefined) | · | · | · | 22% | · | ·
COc1ccc(CNC(=O)c2nc(-c3cccc4[nH]ccc34)no2)cc1OC | · | · | · | 26% | · | ·
O=C(CSc1ncnc2sccc12)Nc1ccc(S(=O)(=O)N2CCOCC2)cc1 | 15% | 45µM* | -3% | -10% | 9% | ·
CC1CCN(C(c2ccc(N(C)C)cc2)c2nnnn2Cc2ccc(F)cc2)CC1 (centres undefined) | ? | -5%[0.501 µM] | ? | -13% | 13µM* | -2%
Cc1cccc2c1c1ccc3c(c1n2C)C(=O)C=CC3=O | 6.3µM* | 2µM* | 25µM* | ? | 5µM* | 3.5µM*
COc1cc(NS(=O)(=O)c2ccc(NC(=S)NC(=O)c3sc4cc(F)ccc4c3Cl)cc2)nc(OC)n1 | ? | ? | ? | ? | -29% | 50µM*
COc1ccc(CCC(C)Nc2cccc(F)c2)cc1 (centres undefined) | 142% | ? | 57% | ? | 18% | 45µM*
CCOC(=O)c1ccc2c(c1)[nH]c(=S)n2CC | 20% | ? | ? | -24% | 3% | 10%
CC(Oc1ccc(Br)cc1)C(=O)N(C)CC(=O)Nc1ccc(N2CCOCC2)cc1 (centres undefined) | 20% | 50µM* | -31% | 13% | -10% | ·
COc1ccccc1NC(=O)CCc1nc2ccccc2s1 | 1% | 1% | 20µM* | 12% | -12% | 19%
CCN(Cc1cc(=O)n2ccsc2n1)Cc1nc2cc(OC)c(OC)cc2c(=O)[nH]1 | 11% | 13µM* | -7%[11.4 µM] | 1% | 3% | ?
Cc1cc2c(c(=O)n1Cc1cccnc1)C(Cc1ccccc1)C(C#N)=C(N)O2 (centres undefined) | 37% | ? | -21% | 344% | -26% | -10%
CCOc1ccc(NC(=O)/C(C=Nc2ccccc2)=C(\C)O)cc1 | -15% | 45µM* | ? | 11% | -15% | -22%
CNc1sc(C(=O)c2ccc(F)cc2)c(N)c1-c1nc2ccccc2s1 | -29% | 8.9µM* | ? | 0% | 50µM* | -19%
CCOC(=O)C1=C(C)c2ccccc2N(C(=O)OC)C1(C)C(=O)OCC (centres undefined) | 51% | 26% | -2% | ? | · | 3.5µM*
SMILES | HP1b binding inh | G9a inh | JMJD2A Tudor | 12-LOX inh | BAZ2B inh | Sfp PPTase inh
COc1ccc(C(C2C(=O)CC(C)(C)CC2=O)C2C(=O)CC(C)(C)CC2=O)cc1CO | 54% | ? | -15% | -11% | -1% | 56µM*
O=S(=O)(Nc1cc(F)ccc1F)c1ccc2[nH]c3c(c2c1)CCCCC3 | -26% | ? | ? | ? | 40µM* | ·
CCCCC(c1nnnn1C(C)C)N1CCN(C(=O)c2ccco2)CC1 (centres undefined) | 26% | 50µM* | ? | ? | -9% | -24%
Cc1nn(-c2cc(N3CCN(C(=O)C(C)(C)C)CC3)ccc2[N+](=O)[O-])c(=O)c2ccccc12 | · | · | · | 6% | · | ·
CC(=O)C1=C(C)NC(SCC(N)=O)=C(C#N)C1CC(C)C (centres undefined) | -36% | 7.1µM* | 22µM* | 2% | -15% | 7%
CNC(C)c1cccc(OC)c1 (centres undefined) | · | · | · | 9%[12.5 µM] | · | ·
COc1ccc(C2C=C(c3ccc(Cl)c(Cl)c3)Nc3ncnn32)cc1 (centres undefined) | 51% | -2%[59 µM] | -19% | 3% | -4% | ·
O=C(Nc1ccccc1C(=O)Nc1ccccc1)c1ccco1 | -19% | 12% | -10% | -10% | -2% | 18%
COCCN1C(=O)CS(=O)(=O)C12CCN(C(=O)CCc1ccccc1OC)CC2 | · | · | · | 32% | · | ·
CCOc1ccccc1NC(=O)CN1C(=O)C(c2ccccc2)=NC12CCCCC2 | · | · | · | -5% | · | ·
O=C(/C=C/c1cccc([N+](=O)[O-])c1)NC(=S)Nc1ccccc1C(=O)O | · | 45µM* | · | · | -23% | 40µM*
CC(=O)Nc1ccc(OCCC[n+]2ccccc2)cc1 | 29% | -6% | -3% | 1% | -15% | 14%
CCOC(=O)c1c(NC(=O)CSc2nnc(-c3cccnc3)o2)sc(C(C)=O)c1C | ? | 10%[59 µM] | 18µM* | 4% | ? | 2%
CCCCn1c(N)c(N(CCOC)C(=O)C2CCCN(C(=O)c3ccc(Cl)cc3)C2)c(=O)[nH]c1=O (centres undefined) | 35% | 28µM* | -8% | -39% | -9% | ·
CCOC(=O)C1CCCN(C(=O)c2ccc(C)c(NC(=O)C3=C(C)OCCS3)c2)C1 (centres undefined) | 30% | 43% | -18% | 25% | -21% | 11%
Nc1ncnc2[nH]c(=S)[nH]c12 | ? | · | 3.5µM* | ? | · | ·
COCCn1c(COc2ccc(C(C)(C)c3ccccc3)cc2)n[nH]c1=S | · | · | · | 16µM* | · | ·
CC1CN=C(N(C(=O)Nc2ccccc2)c2ccc(S(=O)(=O)N3CCOCC3)cc2)S1 (centres undefined) | 24% | 7.1µM* | 11% | 11% | 12% | -4%
COc1ccc(OC)c(-c2c3c([nH]c(=S)c2C#N)CCCC3)c1 | 9% | ? | -32% | ? | ? | 22µM*

High-throughput results deposited in PubChem BioAssay by National Center for Advancing Translational Sciences (NCATS).
